# Reference: PubChem BioAssay
# Where “and” joins values, the source holds several entries; their conditions need not be identical. Identical values can stand only once. Records with an inconclusive call do not appear. Calls of active or inactive are those of the source.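 How the source made its calls, unless noted: active means at least 20% inhibition of 6-phosphogluconate dehydrogenase activity; inactive means the rest.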
# Columns and labels:
# [1] = liver-stage malaria parasite growth inhibition, primary screen, cell-based, HepG2, luciferase luminescence, HepG2 viability (AID 624349; in the data active means parasite load remaining mostly below about 12%, no sharp cut-off; inactive means mostly above about 10%;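 further: 100% = mean of DMSO negative control wells on the same plate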); conditions: P. berghei liver stage in HepG2, luciferase luminescence, concentration not given here; parasite load remaining: stronger effect = lower value; viability: measured here: HepG2 viability without parasites
# [2] = target: 6-phosphogluconate dehydrogenase, decarboxylating (Homo sapiens) (UniProt P52209); assay: 6PGD enzyme inhibitors, primary screen, biochemical, human, recombinant enzyme, NADPH absorbance (AID 1159550); conditions: recombinant 6PGD, NADPH absorbance 341 nm; at 10 µM; stronger effect = higher value
# Sequence of 6-phosphogluconate dehydrogenase, decarboxylating (Homo sapiens) (P52209 whole entry, looked up): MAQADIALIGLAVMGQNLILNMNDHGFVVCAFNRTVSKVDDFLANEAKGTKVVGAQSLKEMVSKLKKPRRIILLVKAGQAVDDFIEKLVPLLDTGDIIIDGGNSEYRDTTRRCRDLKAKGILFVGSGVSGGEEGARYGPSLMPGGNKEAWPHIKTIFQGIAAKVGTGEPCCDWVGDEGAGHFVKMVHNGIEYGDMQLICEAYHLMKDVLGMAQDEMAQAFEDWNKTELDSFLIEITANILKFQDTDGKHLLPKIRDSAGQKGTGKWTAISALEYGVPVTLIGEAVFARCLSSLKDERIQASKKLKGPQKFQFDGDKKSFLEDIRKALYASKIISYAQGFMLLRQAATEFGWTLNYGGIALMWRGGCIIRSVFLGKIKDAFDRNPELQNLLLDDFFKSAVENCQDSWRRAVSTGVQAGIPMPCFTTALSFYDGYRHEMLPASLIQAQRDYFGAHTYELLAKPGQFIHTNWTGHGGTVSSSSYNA
# [3] = growth inhibition of DIPG glioma cells, dose response, cell-based, SU-DIPG-XIII, MIPE4.0, CellTiter-Glo, qHTS (AID 1347061; cut-off not given, nearly all actives have AC50 up to about 37 µM;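 further: cells exposed to compound for 48 hours before readout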); conditions: SU-DIPG-XIII viability, CellTiter-Glo ATP luminescence
# [4] = growth inhibition of DIPG glioma cells, dose response, cell-based, JHH-DIPG-1, MIPE4.0, CellTiter-Glo, qHTS (AID 1347062; cut-off not given, nearly all actives have AC50 up to about 27 µM;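 on AC50: cells exposed to compound for two days before readout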); conditions: JHH-DIPG-1 viability, CellTiter-Glo ATP luminescence
# [5] = growth inhibition of DIPG glioma cells, dose response, cell-based, SU-DIPG-IV, MIPE4.0, CellTiter-Glo, qHTS (AID 1347063; cut-off not given, nearly all actives have AC50 up to about 30 µM;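 further: compound exposure lasted 48 hours before the viability readout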); conditions: SU-DIPG-IV viability, CellTiter-Glo ATP luminescence
# [6] = sensitizers of A549 cells to miR-34 induction, primary screen, imaging, A549 dox-inducible miR-34, nuclei and caspase counts (AID 1347080;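 active means compounds whose cell count with miR-34 switched on is under 0.7 times the count with it off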); conditions: A549 miR-34 inducible, Hoechst nuclei count, 48 h
# [7] = survival rescue of mitochondrial mutant cells in low glucose, primary screen, MELAS cybrids, Rieske KO mouse fibroblasts, CellTiter-Glo (AID 1508586;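 active means mean z-score across replicates of 1.96 or higher in either the MELAS or the Rieske mutant cell line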;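 further: z relative to plate mean and SD of compound and empty wells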)
# [8] = target: NAD(+) hydrolase SARM1 (Homo sapiens) (UniProt Q6SZW1); assay: SARM1 TIR NADase inhibitors, cell lysate, NAD-Glo luminescence (AID 1508614;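 active means compound whose remaining NAD level is above about 45 nM, limit read from the data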); conditions: SAM-TIR HEK293T lysate NADase, at 1 µM, stronger effect = higher value
# Sequence of NAD(+) hydrolase SARM1 (Homo sapiens) (Q6SZW1 whole entry, looked up, the tested form may be a part): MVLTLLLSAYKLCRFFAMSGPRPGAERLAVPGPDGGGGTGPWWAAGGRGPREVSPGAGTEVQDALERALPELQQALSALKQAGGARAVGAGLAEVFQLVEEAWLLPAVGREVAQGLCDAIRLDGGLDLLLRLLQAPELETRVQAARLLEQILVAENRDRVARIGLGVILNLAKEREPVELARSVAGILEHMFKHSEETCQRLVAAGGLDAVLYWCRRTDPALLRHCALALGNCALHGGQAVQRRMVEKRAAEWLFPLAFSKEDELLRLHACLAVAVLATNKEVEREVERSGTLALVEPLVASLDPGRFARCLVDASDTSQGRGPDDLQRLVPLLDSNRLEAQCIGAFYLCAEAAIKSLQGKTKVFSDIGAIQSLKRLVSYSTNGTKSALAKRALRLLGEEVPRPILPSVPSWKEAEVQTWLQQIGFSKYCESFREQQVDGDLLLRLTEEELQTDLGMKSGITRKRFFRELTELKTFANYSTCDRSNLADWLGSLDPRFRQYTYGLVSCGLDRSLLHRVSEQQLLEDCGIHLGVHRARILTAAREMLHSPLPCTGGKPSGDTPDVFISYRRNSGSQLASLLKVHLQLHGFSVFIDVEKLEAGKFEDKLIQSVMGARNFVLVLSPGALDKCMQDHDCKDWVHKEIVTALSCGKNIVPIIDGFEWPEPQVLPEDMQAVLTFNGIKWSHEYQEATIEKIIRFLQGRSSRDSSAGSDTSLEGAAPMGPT
# [9] = target: Mitogen-activated protein kinase 7 (Homo sapiens) (UniProt Q13164); assay: ERK5 transactivation activators in reporter cells, primary screen, cell-based, HTS (AID 1508626;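 active means luciferase signal above three times the same-plate solvent-only control wells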;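 further: luciferase driven by Gal4-ERK5 fusion binding five Gal4 sites before minimal TATA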); conditions: HeLa Gal4-ERK5 transactivation, 18 h, at 5 µM, stronger effect = higher value
# Sequence of Mitogen-activated protein kinase 7 (Homo sapiens) (Q13164 whole entry, looked up, the tested form may be a part): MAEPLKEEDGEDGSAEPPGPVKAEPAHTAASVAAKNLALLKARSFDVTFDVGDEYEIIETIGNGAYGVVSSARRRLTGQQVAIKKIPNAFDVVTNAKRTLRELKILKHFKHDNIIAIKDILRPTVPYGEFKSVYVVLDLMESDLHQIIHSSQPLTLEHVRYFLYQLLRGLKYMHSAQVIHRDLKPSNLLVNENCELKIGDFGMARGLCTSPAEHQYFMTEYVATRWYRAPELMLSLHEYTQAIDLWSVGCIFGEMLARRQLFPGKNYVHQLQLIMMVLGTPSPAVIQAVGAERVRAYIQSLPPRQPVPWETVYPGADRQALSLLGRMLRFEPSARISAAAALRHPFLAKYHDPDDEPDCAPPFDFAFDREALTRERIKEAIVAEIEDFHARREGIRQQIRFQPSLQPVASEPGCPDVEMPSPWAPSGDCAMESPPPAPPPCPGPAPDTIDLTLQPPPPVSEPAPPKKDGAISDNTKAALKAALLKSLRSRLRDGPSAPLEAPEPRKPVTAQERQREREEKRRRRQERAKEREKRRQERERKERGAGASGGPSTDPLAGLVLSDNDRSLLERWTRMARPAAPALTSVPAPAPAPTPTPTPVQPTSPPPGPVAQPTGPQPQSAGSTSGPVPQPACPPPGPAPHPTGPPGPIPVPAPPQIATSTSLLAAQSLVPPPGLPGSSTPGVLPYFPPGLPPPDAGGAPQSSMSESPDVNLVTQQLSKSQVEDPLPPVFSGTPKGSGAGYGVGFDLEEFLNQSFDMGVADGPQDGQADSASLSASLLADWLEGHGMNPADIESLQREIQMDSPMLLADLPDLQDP
# [10] = viability rescue of complex I mutant cybrids, primary screen, cell-based, galactose medium, ATP luminescence (AID 1645843;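 active means z-score of at least 1.8 in each of two replicates, scored against plate mean and spread of sample wells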;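 further: positive z means more ATP and so rescue of galactose-driven cybrid death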); conditions: complex I mutant cybrid cells, 72 h, stronger effect = higher value
# [11] = JHH-DIPG-1 glioma cell viability, MIPE5.0 library, CellTiter-Glo luminescence, qHTS (AID 1347067; cut-off not given, nearly all actives have AC50 up to about 26 µM;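 further: cells exposed to compound for 48 hours before readout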); conditions: JHH-DIPG-1 glioma viability, CellTiter-Glo ATP luminescence
# [12] = stronger effect = lower value, cell number ratio, induced over uninduced
# [13] = measured here: relative caspase fold change +Dox/-Dox
# [14] = measured here: total cells with miR-34 induction, stronger effect = lower value
# [15] = measured here: total cells without miR-34 induction
# [16] = MELAS cybrid survival, CellTiter-Glo 48 h, stronger effect = higher value
# [17] = Rieske KO mouse fibroblast survival, CellTiter-Glo 72 h
compound,measurement,setting,value
CCC[C@@H]1C[C@@H](C(=O)N[C@@H]([C@H]2O[C@H](SC)[C@H](O)[C@@H](O)[C@H]2O)[C@@H](C)O)N(C)C1,parasite load remaining,[1],63.5% (inactive)
same,viability,[1],128%
same,inhibition,[2],-15.1% (inactive)
same,outcome,[3],inactive
same,outcome,[4],inactive
same,outcome,[5],inactive
same,fold change,[6]; [12],0.837 (inactive)
same,fold change,[6]; [13],1.35
same,cell count,[6]; [14],8810
same,cell count,[6]; [15],10500
same,z-score,[7]; [16],0.52 (inactive) and 0.4 (inactive)
same,z-score,[7]; [17],-0.069 and -0.671
same,remaining NAD,[8],10 nM (inactive)
same,luciferase signal,[9],64 AU (inactive)
same,z-score,[10],-0.14 (inactive)
Nc1ccn([C@@H]2O[C@H](CO)[C@@H](O)[C@H]2O)c(=O)n1,inhibition,[2],-4.47% (inactive)
same,outcome,[3],inactive
same,outcome,[4],inactive
same,outcome,[11],inactive
same,luciferase signal,[9],60 AU (inactive)
COc1ccc(CCC(=O)c2c(O)cc(O[C@@H]3O[C@H](CO)[C@@H](O)[C@H](O)[C@H]3O[C@@H]3O[C@@H](C)[C@H](O)[C@@H](O)[C@H]3O)cc2O)cc1O,inhibition,[2],-14.9% (inactive)
same,AC50,[3],2.35 µM (active)
same,outcome,[4],inactive
same,outcome,[5],inactive
same,luciferase signal,[9],36 AU (inactive)
CC(=O)[C@H]1CC[C@H]2[C@@H]3CCC4=CC(=O)CC[C@]4(C)[C@H]3CC[C@]12C,inhibition,[2],14.1% (inactive)
same,AC50,[3],1.87 µM (active)
same,outcome,[4],inactive
same,fold change,[6]; [12],1.08 (inactive) and 0.812 (inactive) and 0.853 (inactive)
same,fold change,[6]; [13],0.82 and 1.33 and 1.49
same,cell count,[6]; [14],8120 and 7150 and 6560
same,cell count,[6]; [15],7520 and 8800 and 7700
same,z-score,[7]; [16],-0.398 (inactive) and 0.245 (inactive)
same,z-score,[7]; [17],-0.301 and 1.24
same,remaining NAD,[8],10 nM (inactive)
same,luciferase signal,[9],28 AU (inactive)
same,z-score,[10],-0.485 (inactive) and -1.04 (inactive)
COC1=C(OC)C(=O)C(C/C=C(\C)CC/C=C(\C)CC/C=C(\C)CC/C=C(\C)CC/C=C(\C)CC/C=C(\C)CC/C=C(\C)CC/C=C(\C)CC/C=C(\C)CCC=C(C)C)=C(C)C1=O,inhibition,[2],-47.9% (inactive)
same,outcome,[3],inactive
same,outcome,[4],inactive
COc1cc([C@@H]2c3cc4c(cc3[C@H](O)[C@H]3COC(=O)[C@@H]23)OCO4)cc(OC)c1OC,inhibition,[2],1.7% (inactive)
same,AC50,[4],0.235 µM (active)
same,AC50,[5],0.0372 µM (active)
same,AC50,[11],1.05 µM (active)
same,luciferase signal,[9],76 AU (inactive)
COc1cc2c(c(OC)c1OC)-c1ccc(OC)c(=O)cc1C(NC(C)=O)CC2 (stereo unspecified),inhibition,[2],-26.1% (inactive)
same,fold change,[6]; [12],0.969 (inactive)
same,fold change,[6]; [13],1.26
same,cell count,[6]; [14],1510
same,cell count,[6]; [15],1550
same,z-score,[10],-0.44 (inactive)
C[C@@H]1[C@H](O)[C@@H](C)/C=C/C=C/C=C/C=C/C=C/C=C/C=C/[C@H](O[C@@H]2O[C@H](C)[C@@H](O)[C@H](N)[C@@H]2O)C[C@@H]2O[C@](O)(C[C@@H](O)C[C@@H](O)[C@H](O)CC[C@@H](O)C[C@@H](O)CC(=O)O[C@H]1C)C[C@H](O)[C@H]2C(=O)O,parasite load remaining,[1],70.3% (inactive)
same,viability,[1],129%
same,inhibition,[2],-10.9% (inactive)
same,AC50,[3],0.833 µM (active)
same,AC50,[4],1.32 µM (active)
same,AC50,[5],6.62 µM (active)
same,outcome,[11],inactive
same,fold change,[6]; [12],0.894 (inactive)
same,fold change,[6]; [13],1.05
same,cell count,[6]; [14],7670
same,cell count,[6]; [15],8570
same,z-score,[7]; [16],-0.838 (inactive)
same,z-score,[7]; [17],-0.728
same,remaining NAD,[8],10 nM (inactive)
same,luciferase signal,[9],92 AU (inactive)
